# Source: PubChem (National Center for Advancing Translational Sciences (NCATS))
# Compounds with a hit are over-represented: about 2.7% of the library has one in this group of screens.
# RXFP1 agonist – qHTS Assay for Agonists of the Relaxin Receptor RXFP1; Relaxin receptor 1 (Homo sapiens), Q9HBX9; HEK293T-RXFP1 cAMP TR-FRET, 30 min; response scale: percent of porcine relaxin response, buffer zero; Potency, µM (series often up to 57.5 µM), without a hit: at the top dose activation, actives largely listed as activators; 0.3% of 370,000 active; AID 2676, 2010; active = well fitted activation curve with a large enough effect; inconclusive = small, poorly fitted or top-dose-only effect; note: potency is the fitted concentration of half-maximal effect; % is set by controls: 0 for no effect and ±100 for the full control effect; nearly all actives have a fitted effect of over 60% in size
# Target sequence (Q9HBX9 whole entry, looked up): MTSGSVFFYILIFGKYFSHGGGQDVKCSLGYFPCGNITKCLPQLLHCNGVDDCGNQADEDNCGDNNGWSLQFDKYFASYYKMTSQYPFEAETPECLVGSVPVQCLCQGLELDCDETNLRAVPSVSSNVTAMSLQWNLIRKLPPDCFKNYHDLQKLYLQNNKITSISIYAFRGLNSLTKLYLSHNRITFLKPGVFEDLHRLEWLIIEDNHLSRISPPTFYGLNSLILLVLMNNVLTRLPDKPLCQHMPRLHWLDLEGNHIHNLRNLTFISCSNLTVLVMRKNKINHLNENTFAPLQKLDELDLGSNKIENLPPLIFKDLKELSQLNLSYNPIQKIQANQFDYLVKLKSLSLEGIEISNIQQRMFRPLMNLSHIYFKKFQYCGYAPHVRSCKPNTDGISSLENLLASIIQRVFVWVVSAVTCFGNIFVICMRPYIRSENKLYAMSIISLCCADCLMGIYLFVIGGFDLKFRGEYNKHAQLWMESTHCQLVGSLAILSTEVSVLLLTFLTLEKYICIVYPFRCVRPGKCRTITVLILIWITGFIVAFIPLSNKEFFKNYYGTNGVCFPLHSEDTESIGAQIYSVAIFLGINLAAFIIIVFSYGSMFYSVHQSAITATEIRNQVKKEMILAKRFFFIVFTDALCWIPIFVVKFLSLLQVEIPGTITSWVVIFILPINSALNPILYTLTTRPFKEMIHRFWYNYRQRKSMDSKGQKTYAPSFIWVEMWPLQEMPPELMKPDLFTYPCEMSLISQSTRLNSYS
#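 Agonist response is measured as cAMP accumulation in an RXFP1-transfected HEK293T line under PDE4 inhibition. Values are scaled between buffer-only and 29 nM porcine relaxin, and EC50s come from standard Hill equation fits.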
# gsp agonist – qHTS for Agonist of gsp, the Etiologic Mutation Responsible for Fibrous Dysplasia/McCune-Albright Syndrome: qHTS. gsp mutant cells, cAMP HTRF, 30 min. Potency, µM (titrated, usually from 76.9 µM), without a hit: at the top dose activation (cAMP increase), usual class: activators. 0.13% of 340,000 active. AID 624287, 2012; active = well fitted activation curve with a large enough effect; inconclusive = small, poorly fitted or top-dose-only effect, or another doubt; inactive = no such curve, though single readings can be large or run the other way; cell line not stated here;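 note: phosphodiesterase inhibitor Ro 20-1724 added with compounds to block cAMP breakdown; potency is the fitted concentration of half-maximal effect; nearly all actives have a fitted effect of over 60% in size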
#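 Cells in DMEM/10% FBS with G418 were pretreated with compounds in DMSO plus […] (300 uM stock) for 30 min at 37C. cAMP was measured by HTRF (cAMP-d2 plus anti-cAMP antibody-K) after 30 min at room temperature.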
# pAkt inh – HTS Assay for Inhibitors of Akt Phophorylation: Primary Screen; Neuro2A IGF-stimulated pAkt S473 HTRF, 20 min; active compounds read low; 0.32% of 360,000 active; activity change, % for hits at 50 µM; in the data active = activity change below about -80%; inconclusive = mostly about -51% to -80%; note: % is set by controls: 0 for no effect and ±100 for the full control effect
#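 Neuro2A cells in DMEM with 0.5% FBS, overnight at 37 deg C, given compound at single 50 µM final, then IGF (6 nM final) for 20 min at 37 deg C. Lysed; phospho-Akt Ser473 by HTRF after 24 h, 665/615 ratio.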
# gsp antag – qHTS for Antagonists of gsp, the Etiologic Mutation Responsible for Fibrous Dysplasia/McCune-Albright Syndrome: qHTS | gsp-mutant cells, cAMP HTRF, 30 min | Potency, µM (top dose mostly 76.9 µM), inactives show at the highest dose activity change, negative = inhibition, usual class: inhibitors | 0.4% of 340,000 active | AID 624288, 2012; calls by dose curve; cell line not stated here;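 note: intracellular cAMP measured with PDE inhibitor Ro 20-1724 present during compound exposure; potency is the fitted concentration of half-maximal effect; % is set by controls: 0 for no effect and ±100 for the full control effect; nearly all actives have a fitted effect of over 65% in size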
#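 Measurement of cellular cAMP by homogeneous time-resolved fluorescence following a 30 min compound exposure at 37C. The PDE inhibitor […] was present throughout; the assay buffer was DPBS with 0.05% BSA and 0.005% Tween 20.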
# RXFP1 antagonist – qHTS Assay for Antagonists of the Relaxin Receptor RXFP1; Relaxin receptor 1 (Homo sapiens), Q9HBX9; HEK293-RXFP1, relaxin-stimulated cAMP HTRF, 30 min; active compounds read low; activity change, negative = inhibition, % at 57.5 µM; 0.59% of 350,000 active;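 active = activity change of -60% or lower, but not beyond a set lower limit; inconclusive = change between -60% and -40%, or beyond the set limit; inactive = change above -40%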; note: % is set by controls: 0 for no effect and ±100 for the full control effect
# ClpP mod – qHTS Assay for Activators of ClpP | ATP-dependent Clp protease proteolytic subunit (Bacillus subtilis (strain 168)), P80244 | 1.9% of 340,000 active | Potency, µM (titrated, usually from 57.5 µM), for the others: at the highest dose activity change, negative = active | purified B. subtilis ClpP, FRET peptide cleavage, 20 min; active = well fitted falling curve with a large enough effect; inconclusive = small, poorly fitted or top-dose-only effect; inactive = no such curve, though single readings can be large or run the other way; note: potency is the fitted concentration of half-maximal effect; the source files actives as falling curves though it sought activators and does not explain the sign; nearly all actives have a fitted effect of over 65% in size
#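 Purified B. subtilis ClpP, 10 microg/mL final in Tris/HCl pH8 with KCl, BSA, glycerol and Tween-20, cleaved an Abz/nitrotyrosine-quenched decapeptide. Fluorescence (ex 320, em 430) was read at 0 and 20 min at room temperature. Delta was normalized to 5.8 microM ADEP and DMSO/no-enzyme controls.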
# * marks the source's active call; other numbers are inactive results; i = inactive; ? = inconclusive; . = no result given; [ ] = remark or other dose.
SMILES,RXFP1 agonist,gsp agonist,pAkt inh,gsp antag,RXFP1 antagonist,ClpP mod
Cc1cc(=O)n2nc(-c3ccccc3)sc2n1,-1%,12%,i,-1%,2,?
Cc1ccc(CNC(=O)CSc2c3c(nc4cc(Cl)ccc24)CCCC3)o1,7%,?,-103%*,1%,12,-3%
O=C(O)C1CCCCC1C(=O)Nc1ccccc1Nc1ccccc1 (stereo not given),0%,7%,i,-7%,4,25µM*
Cc1ccc(C(=O)NC2CCCCNC2=O)cc1 (stereo not given),0%,-2%,i,10%,-1,0%
S=C(Nc1ccc(Cl)c(Cl)c1)NC1CCN(Cc2ccccc2)CC1,0%,-22%,i,-3%,-61*,-1%
CCN(CC(=O)NCCc1ccc(F)cc1)Cc1nc2ccccc2c(=O)[nH]1,0%,8%,i,2%,11,-1%
CCC(=O)NC(=S)Nc1ccccc1C(F)(F)F,.,-5%,i,3%,-4,32µM*
CNC(=O)c1ccc(Nc2nnc(-c3ccc(C)c(S(=O)(=O)N4CCOCC4)c3)c3ccccc23)cc1,1%,.,.,.,7,-8%
Cc1ccc(-c2csc(Nc3ccccn3)n2)cc1,2%,?,i,9%,-36,.
CC(c1ccco1)N(C(=O)CSc1ccc(Br)cc1)c1ccccn1 (stereo not given),-1%,-6%,i,35µM*,-4,-3%
C=C1C(=O)C23C(O)C1CCC2C12CCCC(C)(COC(C)=O)C1C(O)C3(O)OC2 (stereo not given),.,-3%,i,-5%,-117*,4%
Cc1ccccc1CNC(=O)C(C)N(c1ccccc1)S(C)(=O)=O (stereo not given),3%,.,.,.,.,-1%
CC(=O)Nc1ccc(S(=O)(=O)N2CCN(c3nc(NC4CCCC4)c4ccccc4n3)CC2)cc1,0%,?,i,-3%,5,28µM*
CCCC(=O)Nc1ccc2oc(-c3cccnc3)nc2c1,5%,3%,i,3%,-1,16µM*
CCOc1ccc(CNC(=O)CCS(=O)(=O)Cc2ccccc2C)cc1OC,2%,-1%,i,7%,-1,2%
CC(Oc1ccc(Cl)cc1Cl)C(=O)Nc1ccc2oc(-c3ccncc3)nc2c1 (stereo not given),4%,2%,i,32µM*,1,8.9µM*
COc1cc2c(cc1OC)C(COc1ccc3c(C)cc(=O)oc3c1)N(C(=O)Cc1ccccc1)CC2 (stereo not given),35µM*,.,.,.,-6,-1%
O=C1CC2(CCN(C(=O)COc3ccccc3)CC2)Oc2ccccc21,0%,9%[15.4 µM],i,-3%,7,.
Cc1cc(=O)n2[nH]c(-c3ccc(F)cc3)cc2n1,1%,9%,i,-2%,.,16µM*
COc1ccccc1-c1cc(C2CC2)nc(N)c1C#N,3%,0%,i,0%,-9,28µM*
Cc1cc(=O)n2c3ccccc3n(CC(O)CN3CCN(CCO)CC3)c2c1C#N (stereo not given),13%,?,i,-15%,2,.
O=C(COC(=O)c1cccs1)Nc1nc(-c2ccccc2)cs1,2%,-19%[15.4 µM],i,11%,0,32µM*
COc1ccc(C(=O)Oc2ccc(/C=N/NC(=O)c3ccccc3OC)cc2[N+](=O)[O-])cc1,1%,-55%,i,-1%,.,28µM*
NC(=O)NN=C1c2cc(S(=O)(=O)N3CCOCC3)ccc2-c2ccc(S(=O)(=O)N3CCOCC3)cc21,.,.,.,.,.,-2%
